Assay results reported in PubChem BioAssay.
Where “and” joins values, the source holds several entries; their conditions need not be identical. Equal entries are not always repeated. Calls of active or inactive are those of the source.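 Rule for the calls, unless noted: active = compounds whose cell count with miR-34 switched on is under 0.7 times the count with it off; inactive = the rest.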

Key:
[1] = system: Aerobactin synthetase IucA (Klebsiella pneumoniae); test: IucA aerobactin synthetase inhibitors, biochemical, Tocris library, absorbance (AID 1345561; call rule not given here;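 note: 100% = enzyme without compound and 0% = no enzyme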); settings: purified IucA enzyme assay, absorbance (OD) read-out; stronger effect = lower value;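 tested at 8 µM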
[2] = sensitizers of A549 cells to miR-34 induction, primary screen, imaging, A549 dox-inducible miR-34, nuclei and caspase counts (AID 1347080); settings: A549 miR-34 inducible, Hoechst nuclei count, 48 h
[3] = viability rescue of complex I mutant cybrids, primary screen, cell-based, galactose medium, ATP luminescence (AID 1645843;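 active = z-score of at least 1.8 in each of two replicates, scored against plate mean and spread of sample wells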;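 note: positive z means more ATP and so rescue of galactose-driven cybrid death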); settings: complex I mutant cybrid cells, 72 h, stronger effect = higher value
[4] = stronger effect = lower value, cell number ratio, induced over uninduced
[5] = measured here: relative caspase fold change +Dox/-Dox
[6] = measured here: total cells with miR-34 induction, stronger effect = lower value
[7] = measured here: total cells without miR-34 induction

Row | SMILES | remaining activity [1] | fold change [2, 4] | fold change [2, 5] | cell count [2, 6] | cell count [2, 7] | z-score [3] | fold change ([2]; stronger effect = lower value)
1 | COC(=O)CN1CN(c2ccccc2)C2(CCN(Cc3ccc4ccccc4c3)CC2)C1=O | 120% (inactive) | 0.912 (inactive) | 0.824 | 8960 | 9820 | 0.375 (inactive) | 
2 | c1ccc(CC(c2ccccc2)N2CCCCC2)cc1 (centres undefined) | 103% (inactive) |  | 0.814 | 9440 | 9860 | -0.99 (inactive) | 0.958 (inactive)
3 | CNCCc1cnc[nH]1 | 101% (inactive) | 0.965 (inactive) | 0.943 | 9430 | 9770 | 0.115 (inactive) | 
4 | Fc1ccc(C(OCCN2CCN(C/C=C/c3ccccc3)CC2)c2ccc(F)cc2)cc1 | 116% (inactive) | 0.843 (inactive) | 1.03 | 2280 | 2710 | -1.23 (inactive) | 
5 | CN(C)c1ccc(/C=C2\CCCN=C2c2cccnc2)cc1 | 94.5% (inactive) | 0.947 (inactive) | 1.33 | 8030 | 8480 | -0.4 (inactive) | 
6 | CN(C(=O)Cc1ccc(Cl)c(Cl)c1)[C@H](CN1CCCC1)c1ccccc1 | 98.2% (inactive) | 0.987 (inactive) | 0.762 | 7540 | 7640 | -0.625 (inactive) | 
7 | CCOc1cncc(/C=C/CCNC)c1 | 108% (inactive) | 0.967 (inactive) | 1.27 | 8770 | 9060 | -0.075 (inactive) | 
8 | CC(C)n1cnc2c(C(=O)N[C@H]3CN4CCC3CC4)cc(Cl)cc21 | 102% (inactive) | 0.928 (inactive) | 0.88 | 8010 | 8630 | 2.03 (inactive) | 
9 | CCC[C@@H]1CC2=CC(=O)CC[C@]2(C)[C@H]2CC[C@@]3(C)[C@@H](CC[C@@]3(O)CCC(=O)O)[C@H]12 | 116% (inactive) | 0.926 (inactive) | 0.977 | 7340 | 7920 | 0.06 (inactive) | 
10 | CCCN[C@@H]1CCc2c(OC)cccc2[C@@H]1C | 99.1% (inactive) | 0.939 (inactive) | 1.14 | 8780 | 9360 | 0.12 (inactive) | 
11 | O=C1/C(=C/c2ccccc2)C[C@@]2(O)C3Cc4ccc(O)c5c4[C@@]2(CCN3CC2CC2)[C@H]1O5 | 97.5% (inactive) |  | 0.83 | 919 | 833 | -1.12 (inactive) | 1.1 (inactive)
12 | O=C1Nc2cc(Cl)c(Cl)cc2N2CCNCC12 (centres undefined) | 125% (inactive) | 0.949 (inactive) | 0.693 | 8510 | 8970 | -0.265 (inactive) | 
13 | O=C(O)Cc1cccnc1C(=O)O | 108% (inactive) | 0.98 (inactive) | 0.669 | 8790 | 8970 | 0.32 (inactive) | 
14 | OC12C3C4CC5C6C4C1C6C(C53)N2CCc1cccc(F)c1 (centres undefined) | 98.4% (inactive) | 0.838 (inactive) | 1.86 | 7940 | 9480 | 0.295 (inactive) | 
15 | c1ccc(C2CNCc3ccccc32)cc1 (centres undefined) | 117% (inactive) | 0.949 (inactive) | 0.998 | 8070 | 8500 | -0.455 (inactive) | 
16 | C[C@H](NC[C@H](O)CP(=O)(O)CC1CCCCC1)c1ccc(Cl)c(Cl)c1 | 121% (inactive) | 0.971 (inactive) | 0.73 | 10100 | 10400 | 0.2 (inactive) | 
17 | O=C(CCCN1CCC2(CC1)C(=O)N(Cc1cccc(F)c1)CN2c1ccccc1)c1ccc(F)cc1 | 109% (inactive) | 1.27 (inactive) | 1 | 1590 | 1250 | -1.2 (inactive) | 
18 | C=CCN1C[C@H](C)N([C@H](c2ccc(C(=O)N(CC)CC)cc2)c2cccc(O)c2)C[C@H]1C | 99.4% (inactive) | 0.929 (inactive) | 0.728 | 8160 | 8780 | -0.17 (inactive) | 
19 | CN1CC[C@@H]2CN3CCc4cccc(c43)[C@@H]2C1 | 120% (inactive) | 0.917 (inactive) | 0.673 | 8120 | 8850 | -0.34 (inactive) | 
20 | Cn1cc(C(=O)C(=O)N[C@H]2CN3CCC2CC3)c2ccccc21 | 92.5% (inactive) | 0.891 (inactive) | 1.06 | 8410 | 9440 | 0.935 (inactive) | 

Row | SMILES | remaining activity [1] | fold change [2, 4] | fold change [2, 5] | cell count [2, 6] | cell count [2, 7] | z-score [3] | fold change ([2]; stronger effect = lower value)
21 | C=C(C)[C@@H]1CCC(C)=C[C@H]1c1c(OC)cc(C)cc1OC | 106% (inactive) | 0.943 (inactive) and 0.926 (inactive) | 0.715 and 0.958 | 5230 and 8980 | 5540 and 9700 | -0.105 (inactive) | 
22 | Cc1nnc2ccc(-c3cccc(C(F)(F)F)c3)nn12 | 126% (inactive) |  | 0.497 | 9060 | 9940 | 0.155 (inactive) | 0.912 (inactive)
23 | CC(C)(Cc1c[nH]c2ccc(Cl)cc12)NCCOc1ccccc1OCC1CC1 | 119% (inactive) | 0.921 (inactive) | 1.09 | 226 | 246 | -1.23 (inactive) | 
24 | CCCCCOc1c(OC)ccc2cc(C(=O)NCc3ccc4c(c3)OCO4)c(=O)[nH]c12 | 107% (inactive) | 1.04 (inactive) | 1.43 | 5450 | 5260 | 0.125 (inactive) | 
25 | CN1Cc2ccccc2[C@@H]2c3cccc4[nH]cc(c34)C[C@H]21 | 114% (inactive) | 0.936 (inactive) | 0.677 | 4560 | 4870 | -0.7 (inactive) | 
26 | Cn1c2c(c3ccccc31)CCNCC2 | 98.4% (inactive) | 0.896 (inactive) | 1.23 | 8130 | 9070 | -0.23 (inactive) | 
27 | Cc1[nH]c2ccc(Cl)cc2c1C1=CCNCC1 | 103% (inactive) | 0.919 (inactive) | 1.4 | 7850 | 8550 | -0.42 (inactive) | 
28 | Cc1ccc2c(c1)Cc1c(C(=O)NC3CCCCC3)nn(-c3ccc(Cl)cc3Cl)c1-2 | 103% (inactive) | 0.986 (inactive) | 1.35 | 8570 | 8690 | -0.01 (inactive) | 
29 | Cc1o[nH]c(=O)c1C[C@H](N)C(=O)O | 106% (inactive) | 1.04 (inactive) | 0.71 | 9160 | 8800 | 0.59 (inactive) | 
30 | Cc1ccc2c(c1)Cc1c(C(=O)NN3CCCCC3)nn(-c3ccc(Cl)cc3Cl)c1-2 | 102% (inactive) | 0.912 (inactive) | 1.23 | 5690 | 6240 | -0.67 (inactive) | 
31 | c1ccc(CCCCN2CCC(c3ccccc3)CC2)cc1 | 90.6% (inactive) | 0.976 (inactive) | 1.02 | 8670 | 8890 | 0.375 (inactive) | 
32 | O=C1CSC(c2ccccc2Cl)c2cc(Cl)ccc2N1 (centres undefined) | 115% (inactive) |  | 1.12 and 0.874 | 2450 and 7360 | 2880 and 8400 | -0.095 (inactive) | 0.848 (inactive) and 0.875 (inactive)
33 | CCCCCCC[n+]1ccc(-c2cc[n+](CCCCCCC)cc2)cc1 | 77% (inactive) | 1.13 (inactive) | 1.23 | 1940 | 1710 | -1.1 (inactive) | 
34 | C[C@@H]1O[C@@H](O[C@@H]2C[C@@H](O)[C@]3(CO)[C@H]4[C@H](O)C[C@]5(C)[C@@H](C6=CC(=O)OC6)CC[C@]5(O)[C@@H]4CC[C@]3(O)C2)[C@H](O)[C@H](O)[C@H]1O | 107% (inactive) | 0.807 (inactive) | 1.91 | 346 | 430 | -0.765 (inactive) | 
35 | CCCN(CCC)[C@@H]1CCc2c(OC)cccc2[C@@H]1C | 103% (inactive) | 0.92 (inactive) | 0.674 | 8420 | 9160 | 0.925 (inactive) | 
36 | N[C@]1(C(=O)O)CC[C@@H](C(=O)O)C1 (racemic) | 103% (inactive) | 0.971 (inactive) | 0.73 | 7990 | 8230 | 0.095 (inactive) | 
37 | Cc1ccc2c(c1)C1(CCN(CCc3nc(-c4ccccc4)oc3C)CC1)OC(=O)N2 | 95% (inactive) | 0.966 (inactive) | 1.87 | 5420 | 5610 | -0.635 (inactive) | 
38 | COC1(C[S@@](=O)c2ccccc2)CCN(CCc2c[nH]c3ccc(F)cc23)CC1 | 113% (inactive) | 0.956 (inactive) | 1.03 | 8390 | 8770 | -0.4 (inactive) | 
39 | O=C(O)/C=C/CO | 109% (inactive) | 0.992 (inactive) | 0.9 | 9440 | 9510 | -0.335 (inactive) | 
